Source: the supplement of paper PMC7556523

Legend:
[1] = tested on: Sporothrix brasiliensis CBS 133006; assay: growth inhibition relative to untreated control; higher = more growth inhibition (more antifungal activity), active = 80 or more; extreme values may be limits of the assay; conditions: 1 µM; 48 h
How it was run: (§1)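 Before testing, the reference isolates were kept in brain heart infusion broth with 2% glucose at 36°C for 7 days to give yeast-form cells. These cells, at 1 x 10^5 CFU/ml, received library compounds at a final 1 μM and were held 48 h at 35°C in 5% CO2. Growth was checked by eye under an inverted light microscope and quantified spectrophotometrically in quadruplicate, and the value is percent growth inhibition versus untreated cells.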

[2] = tested on: Sporothrix schenckii ATCC 32286; assay: as above; conditions: 1 µM; 48 h
How it was run: as §1

Q: With `CCOC(=O)c1noc(N)c1-c1ccccc1` as the molecule, how does the growth inhibition [1] read?
A: 16.5% (inactive)

Q: And the growth inhibition [2]?
A: 0% (inactive)

Q: How did the growth inhibition [1] turn out when `CCCCS(=O)(=O)Nc1ccc2cnn(C)c2c1` was run?
A: 4.75% (inactive)

Q: And the growth inhibition [2]?
A: 1.75% (inactive)

Q: `Cc1nnc(NCc2cccc(Cl)c2)c2ccccc12` was tested. Which growth inhibition [1] did it give?
A: 3% (inactive)

Q: What about the growth inhibition [2] of the same molecule?
A: 8.75% (inactive)

Q: Which results are given for `CO[C@@H](C(=O)N1Cc2[nH]nc(NC(=O)c3ccc(N4CCN(C)CC4)cc3)c2C1)c1ccccc1`?
A: growth inhibition [1]: 16.2% (inactive); growth inhibition [2]: 1.5% (inactive)

Q: With `CCN(CC)CCCN1CCN(C(=O)c2cccc(-c3noc(C(F)(F)F)n3)c2)CC1` as the molecule, how does the growth inhibition [1] read?
A: 25% (inactive)

Q: And the growth inhibition [2]?
A: 0% (inactive)

Q: Which results are given for `Cc1cc2ccccc2n1CC(=O)N1CC(C(=O)N2CCCCC2)Oc2ccccc21` (centres undefined)?
A: growth inhibition [1]: 14.8% (inactive); growth inhibition [2]: 10.8% (inactive)

Q: For `Cc1cc(C)nc(-n2nc(C)cc2Nc2ccccc2)n1`, which growth inhibition [1] is on record?
A: 17.2% (inactive)

Q: What about the growth inhibition [2] of the same molecule?
A: 1% (inactive)

Q: How did the growth inhibition [1] turn out when `CC(C)(C)C(=O)N(CCCCCCN1C[C@H](O)[C@@H](O)[C@H](O)[C@H]1CO)C1CCCCCC1` was run?
A: 6.25% (inactive)

Q: What about the growth inhibition [2] of the same molecule?
A: 8% (inactive)

Q: With `c1ccc(Oc2ccc(-c3cc(N4CCNCC4)[nH]n3)cc2)cc1` as the molecule, how does the growth inhibition [1] read?
A: 0% (inactive)

Q: And the growth inhibition [2]?
A: 4% (inactive)

Q: With `FC(F)(F)c1nnc2ccc(Cl)nn12` as the molecule, how does the growth inhibition [1] read?
A: 9.25% (inactive)

Q: And the growth inhibition [2]?
A: 14% (inactive)

Q: How did the growth inhibition [1] turn out when `COc1cccc2c(C)nc(N=C(N)N)nc12` was run?
A: 10% (inactive)

Q: What about the growth inhibition [2] of the same molecule?
A: 20.8% (inactive)

Q: What does the source list for `Nc1ncnc2[nH]nc(Cc3cccc4ccccc34)c12`?
A: growth inhibition [1]: 6.25% (inactive); growth inhibition [2]: 0% (inactive)

Q: Which growth inhibition [1] does the source give for `O=C1[C@@H](Oc2ccccc2)[C@@H](c2ccc(Cl)cc2)N1CCn1cnc2c(NCc3ccccc3)ncnc21` here?
A: 14% (inactive)

Q: What about the growth inhibition [2] of the same molecule?
A: 17.8% (inactive)

Q: How did the growth inhibition [1] turn out when `CNC(=O)C1Cc2c([nH]c3cc(Cl)ccc23)C2(CCN(CCc3ccccc3)CC2)N1` (centres undefined) was run?
A: 10.8% (inactive)

Q: What about the growth inhibition [2] of the same molecule?
A: 0% (inactive)

Q: How did the growth inhibition [1] turn out when `CC(C)(C)c1ccc(N[C@@H]2CCCC[C@H]2NC(=O)c2ccco2)cc1` was run?
A: 7.25% (inactive)

Q: And the growth inhibition [2]?
A: 0.75% (inactive)

Q: Which growth inhibition [1] does the source give for `Cc1nc(-c2ccccn2)nc(NCCc2ccc(S(C)(=O)=O)cc2)c1Cl` here?
A: 13% (inactive)

Q: What about the growth inhibition [2] of the same molecule?
A: 0% (inactive)

Q: With `Nc1ncnc2c1c(-c1cnc3ccccc3c1)nn2CC1CCNCC1` as the molecule, how does the growth inhibition [1] read?
A: 13.2% (inactive)

Q: What about the growth inhibition [2] of the same molecule?
A: 15.5% (inactive)

Q: Which growth inhibition [1] does the source give for `O=C(Nc1ccccc1)c1ccc(-c2cc3ccncc3cc2OC2CCNCC2)s1` here?
A: 8.75% (inactive)

Q: And the growth inhibition [2]?
A: 11% (inactive)

Q: For `COc1cc(CN2CCC3(C=Cc4ccccc43)CC2)cc2c1OCO2`, which growth inhibition [1] is on record?
A: 4.25% (inactive)

Q: And the growth inhibition [2]?
A: 3.25% (inactive)

Q: Which results are given for `Cc1ccc(NC(=O)CC2COc3ccccc3O2)cc1Cl` (centres undefined)?
A: growth inhibition [1]: 10% (inactive); growth inhibition [2]: 0% (inactive)

Q: Which results are given for `O=C([C@@H](c1ccc(Cl)cc1)c1cccnc1)N1CCN(c2ccc(C(F)(F)F)cc2)CC1`?
A: growth inhibition [1]: 25.2% (inactive); growth inhibition [2]: 2% (inactive)

Q: For `Cc1nn(C)cc1C(C)Nc1nncc(-c2ccc(C(F)(F)F)cc2)n1` (centres undefined), which growth inhibition [1] is on record?
A: 16% (inactive)

Q: What about the growth inhibition [2] of the same molecule?
A: 4.75% (inactive)

Q: What does the source list for `Cn1ccnc1CNCCS(=O)(=O)c1cccc(Nc2ccc(-c3cccc(F)c3)cn2)c1`?
A: growth inhibition [1]: 4.25% (inactive); growth inhibition [2]: 0% (inactive)

Q: With `O=C(NC1CCCCC1)N1CCN(Cc2ccc3c(c2)OCO3)CC1` as the molecule, how does the growth inhibition [1] read?
A: 9.25% (inactive)

Q: What about the growth inhibition [2] of the same molecule?
A: 17.2% (inactive)

Q: Which growth inhibition [1] does the source give for `CC(C)(C)n1nc(Cc2cccc3ccccc23)c2c(N)ncnc21` here?
A: 11% (inactive)

Q: And the growth inhibition [2]?
A: 0% (inactive)

Q: Which results are given for `CN1CCCC1CCO[C@](C)(c1ccccc1)c1ccc(Cl)cc1` (some centres undefined)?
A: growth inhibition [1]: 11.8% (inactive); growth inhibition [2]: 14.8% (inactive)

Q: How did the growth inhibition [1] turn out when `Cc1nc(-c2cccc(NCc3ccccc3)c2)[nH]c1C` was run?
A: 1.25% (inactive)

Q: And the growth inhibition [2]?
A: 10.2% (inactive)

Q: For `CNCCC(Oc1ccc(C(F)(F)F)cc1)c1ccccc1` (centres undefined), which growth inhibition [1] is on record?
A: 7.75% (inactive)

Q: What about the growth inhibition [2] of the same molecule?
A: 2% (inactive)

Q: How did the growth inhibition [1] turn out when `COc1ccc(-c2cnc3ccc(N4CCCC4)nn23)cc1OC` was run?
A: 21% (inactive)

Q: What about the growth inhibition [2] of the same molecule?
A: 0% (inactive)

Q: Which growth inhibition [1] does the source give for `CS(=O)(=O)c1ccc(C(=O)N(CC2CCCO2)c2nc3ccccc3s2)cc1[N+](=O)[O-]` (centres undefined) here?
A: 27.2% (inactive)

Q: What about the growth inhibition [2] of the same molecule?
A: 19% (inactive)

Q: What does the source list for `CN1CCN(S(=O)(=O)c2ccc(-c3ccc4c(Nc5ccc6nn[nH]c6c5)ccnc4c3)cc2)CC1`?
A: growth inhibition [1]: 4.25% (inactive); growth inhibition [2]: 7.5% (inactive)

Q: With `COc1ccc(CCN2CCC(NCc3cccc(N(C)C)c3)CC2)cc1` as the molecule, how does the growth inhibition [1] read?
A: 29% (inactive)

Q: What about the growth inhibition [2] of the same molecule?
A: 9.75% (inactive)
